Most compounds without a hit are left out; they make up all but 2.6% or so of the library.
eIF4H inh: inhibitors of RNA binding by human eIF4H; 0.94% of 290,000 active; eIF4H fluorescence polarization binding assay; Q15056; inhibition, % at 35 µM; AID 2012;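 further: calls also rest on retests at 20 µM and on dose response follow-up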
PABP polyA inh: blocks human PABP binding to poly(A) RNA. P11940. fluorescence polarization. calls only at 35 µM. 1% of 290,000 active. AID 2014;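 further: calls also rest on retests at 20 µM and on dose response follow-up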
A3A deaminase: inhibitors of human APOBEC3A DNA deaminase. 0.41% of 330,000 active. recombinant A3A, FAM/TAMRA ssDNA deamination fluorescence. inhibition, % at 20 µM. P31941;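 active means at least 40% inhibition at 20 µM here, with at most 30% in a related deaminase screen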
Target sequence (P31941 whole entry, looked up): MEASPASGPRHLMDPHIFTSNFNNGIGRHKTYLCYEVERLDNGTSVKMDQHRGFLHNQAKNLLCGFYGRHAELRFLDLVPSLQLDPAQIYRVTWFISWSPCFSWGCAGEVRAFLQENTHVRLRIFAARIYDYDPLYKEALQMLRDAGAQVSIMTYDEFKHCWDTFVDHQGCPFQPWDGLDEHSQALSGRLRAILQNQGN
A3G deaminase: APOBEC3G (human) deaminase inhibition. Q9HC16. recombinant A3G, ssDNA deamination FAM/TAMRA fluorescence. inhibition, % at 20 µM. 0.28% of 330,000 active. AID 493012;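 active means inhibition of at least 40% at 20 µM, with no more than 30% in the related APOBEC3A deaminase screen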
PABP1 MLLE inh: inhibitors of microRNA-mediated deadenylation, human PABP1 MLLE binding | 0.36% of 360,000 active | inhibition, % at 20 µM | GST-MLLE / FITC-PAM2 fluorescence polarization | P11940; in the data active means inhibition above about 35%, passing the limit was not always enough
PHOSPHO1 block: PHOSPHO1 (human) inhibition | Q8TCT1 | recombinant PHOSPHO1, absorbance phosphatase assay | inhibition, % at 13.3 µM | 1.1% of 290,000 active | AID 1565; in the data active means inhibition above about 60%
APOBEC3G confirm: confirmation of human APOBEC3G DNA deaminase inhibitors; inhibition, % at 20 µM; 72% of 890 active; AID 493152; shares compounds with A3G deaminase; recombinant A3G ssDNA deaminase, UDG/FAM-TAMRA fluorescence;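 active means inhibition reaching a set limit in any replicate at 20 µM, the limit being 80% of the first screen's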
UDG A3G counter: E. coli UDG inhibition in APOBEC3G counter-screen; 710 tested, under 10 active; inhibition, % at 20 µM; shares compounds with A3G deaminase; UDG counterscreen, FAM/TAMRA oligo fluorescence;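 active means compounds giving 40% or more inhibition at 20 µM in any one of the three replicates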;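 further: inhibitors lower the FAM signal released by uracil excision and alkaline cleavage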
Target sequence (P12295 whole entry, looked up): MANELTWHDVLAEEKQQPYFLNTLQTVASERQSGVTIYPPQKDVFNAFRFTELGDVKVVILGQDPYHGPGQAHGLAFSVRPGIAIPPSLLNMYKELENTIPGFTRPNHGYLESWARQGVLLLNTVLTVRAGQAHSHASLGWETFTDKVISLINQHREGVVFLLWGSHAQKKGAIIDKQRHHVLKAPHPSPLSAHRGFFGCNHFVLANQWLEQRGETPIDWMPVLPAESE
Numbers stand for hits; n = inactive; u = inconclusive; x = no result given; + = active, no number. Unless noted, how the calls were made is not given here.

SMILES	eIF4H inh	PABP polyA inh	A3A deaminase	A3G deaminase	PABP1 MLLE inh	PHOSPHO1 block	APOBEC3G confirm	UDG A3G counter
CC/C(=N/Nc1cccc(C)c1)c1cnnc(SC)n1	u	n	n	46	n	n	n	x
CN(C)P(=O)(Nc1cccc2ccccc12)Nc1cccc2ccccc12	x	x	n	n	n	x	x	x
Cc1ccc(C(=O)NNC(=O)c2ccc(-n3cncn3)c([N+](=O)[O-])c2)cc1	x	x	n	n	n	x	x	x
CCOC(=O)c1cc(-c2ccc(OC)cc2)nn1-c1ccccc1C(=O)O	n	n	n	63	n	n	41	n
O=C(Nc1nc(-c2nc3ccccc3s2)cs1)C1CC1	n	n	n	43	n	n	n	x
CCCc1ccc(C2=Nn3c(nnc3C(C)C)SC2)cc1	n	n	n	50	n	n	n	n
O=C(O)c1c(N2CCCCC2)ccc([N+](=O)[O-])c1N1CCCCC1	n	n	n	n	n	n	x	x
S=c1[nH]nc(-c2ccccc2)n1C1C=CCCC1 (stereo not given)	n	n	n	42	n	92	79	n
COC(=O)CSc1n[nH]c(=S)s1	n	n	n	50	n	n	65	n
COc1ccc(-c2cc3ccccc3n2CC(O)CN2CCC(C)CC2)cc1 (stereo not given)	u	n	n	n	n	n	x	x
Cc1ccccc1C(c1ncccc1C)N(C)C(=O)C1CCN(CCOc2ccc(Cl)cc2Cl)CC1 (stereo not given)	x	x	x	x	n	x	x	x
COc1cccc(Nc2nc(-c3sc(NC(=O)c4ccccc4)nc3C)cs2)c1	n	n	n	n	n	n	x	x
CCOC(=O)c1c(NC(=O)c2ccc(Cl)cc2)csc1C	n	n	n	n	n	n	x	x
CCOC(=O)C1(C)CCCN(C(=O)c2c(F)cccc2F)C1 (stereo not given)	x	x	x	x	n	x	x	x
O=C(O)CCC(=O)c1ccc2c(c1)OCCO2	n	n	n	n	n	n	x	x
O=C(COC(=O)CCCN1C(=O)c2cccc3cccc(c23)C1=O)Nc1cccc(C(F)(F)F)c1	n	n	n	56	n	n	n	x
O=C(O)CN1C(=O)/C(=C\c2cc(Br)ccc2OCc2ccc(Cl)cc2)SC1=S	n	n	x	x	n	n	x	x
COC(=O)C1=C(COc2ccccc2)NC(=O)NC1c1ccc(Cl)cc1 (stereo not given)	x	x	n	48.1	x	x	n	n
CCN(CC)CCNC(=O)CCCCn1c(=S)[nH]c2c([nH]c3ccc(OC)cc32)c1=O	n	n	n	68.6	x	95.0	83.8	n
CSCC[C@H](NC(=O)Cc1c(C)c2c(cc(C)c3c(C)coc32)oc1=O)C(=O)O	n	n	n	n	n	n	x	x
NS(=O)(=O)OCc1ccc(C(F)(F)F)cc1	n	n	n	n	n	n	x	x
CN1CCN(C(=S)C(=O)Nc2ccc(Br)cc2)CC1	n	n	n	80	n	n	70	n
CCn1c(C)c(CS(=O)(=O)c2ccccc2)[nH]c1=O	n	n	n	49.4	38.3	n	87.0	n
O=C(Cn1sc2ccccc2c1=O)NC12CC3CC(CC(C3)C1)C2	n	n	n	78	53	84	78	n
c1ccc(CCc2nn3c(C4COc5ccccc5O4)nnc3s2)cc1 (stereo not given)	n	n	n	48	n	n	31	n
SMILES	eIF4H inh	PABP polyA inh	A3A deaminase	A3G deaminase	PABP1 MLLE inh	PHOSPHO1 block	APOBEC3G confirm	UDG A3G counter
COC(=O)Cc1ccc(OC2(C)CCN(Cc3ccc(-c4ccccn4)cc3)C2)cc1 (stereo not given)	x	x	x	x	n	x	x	x
c1ccc(CCc2nn3c(Cc4ccccc4)nnc3s2)cc1	n	n	n	53	n	n	59	x
COc1ccc(S(=O)(=O)N2CCN(C(=O)Cc3ccsc3)CC2)cc1	x	x	n	n	n	x	x	x
CC(=O)C1(O)C(C)CC2C3CC(F)C4(O)CC(O)CCC4(C)C3CCC21C (stereo not given)	x	x	x	x	n	x	x	x
S=c1[nH]nc(-c2ccncc2)n1/N=C/C=C/c1ccco1	96	+	n	57	n	n	74	n
Nn1c(C2COc3ccccc3O2)n[nH]c1=S (stereo not given)	n	n	n	60	n	78	83	n
CCOC(=O)N1CCc2c(sc(N)c2C#N)C1	n	n	n	49	x	n	36	x
O=C(CCN1C(=O)C2CC=CCC2C1=O)NC1CCCCC1 (stereo not given)	n	n	n	n	n	n	x	x
Cc1ccc(/C=N/n2c(-c3ccncc3)n[nH]c2=S)s1	n	n	n	49	n	n	82	n
CC(C)[C@H]1COCCS(=O)(=O)N1Cc1cccc(Cl)c1	n	n	n	n	n	n	x	x
OCc1cccc(-c2csc(C(O)c3ccco3)n2)c1 (stereo not given)	x	x	x	x	n	x	x	x
CCCOc1ccc(Cc2c(O)nc(SC)[nH]c2=O)cc1	n	n	n	n	n	n	x	x
COc1cc(N2C(=O)C=CC2=O)c(OC)cc1Cl	n	n	n	43	n	n	54	n
CC(C)(C)c1cc(C(=S)N2CCN(CCO)CC2)cc(C(C)(C)C)c1O	n	n	n	61	n	n	56	n
O=C(CCCCCNC(=O)N1CCn2c1nc1ccccc12)NCc1ccc(F)cc1	n	n	n	n	n	n	x	x
COc1ccccc1C(=O)NCCC(=O)NCC1COc2ccccc2O1 (stereo not given)	x	x	n	n	n	x	x	x
C/C(=N\Nc1ccccc1C)c1cccnc1	n	n	n	61	n	n	n	n
Cc1nc(SCC(=O)Nc2c(C)n(C)n(-c3ccccc3)c2=O)c(C#N)c(C)c1C	x	x	n	n	n	x	x	x
COC(=O)c1ccccc1NC(=O)c1sc(N)nc1C	n	n	n	n	n	n	x	x
Cc1ccc(S(=O)(=O)NCc2cccnc2)cc1C	n	n	n	n	n	n	x	x
CC1CCCN(c2nc3ccccc3nc2C(C#N)S(=O)(=O)c2ccccc2)C1 (stereo not given)	u	u	n	n	n	n	x	x
CCCCN1C(=O)C2(NNc3ccccc3O2)c2ccccc21 (stereo not given)	n	n	n	43	n	73	n	x
CCOC(=O)c1c(N)sc(C(=O)OCCOC)c1C	n	n	n	n	n	n	x	x
O=S(=O)(c1c(F)cccc1F)N1CCCC2CCCCC21 (stereo not given)	x	x	n	53	n	x	n	n
CC1CCCCC1NC(=O)COC(=O)c1ccc2c(c1)OCCO2 (stereo not given)	x	x	n	n	n	x	x	x
S=c1[nH]nc(-c2cccnc2)n1/N=C/C=C/c1ccccc1	n	n	n	41.7	n	67.4	75.4	n
Cc1ccc(/C=C/C(=O)NC2CCCCCCC2)o1	n	n	n	50	n	n	38	n
Cc1ccc(S(=O)(=O)Nc2ccc3cn[nH]c3c2)cc1	x	x	n	n	n	x	x	x
